Among the data in PubChem BioAssay (EPA / NIEHS) are outcome and AC50 values, retold here.

The nature of experiment [1]: ATG_GLI_CIS: Attagene CIS-FACTORIAL HepG2 Assay for human Zinc Finger Protein GLI1 (AID 2282945). Conditions: HepG2, Attagene cis-factorial reporter mRNA, GLI element; actives raise or lower the signal. The procedure, abridged:
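HepG2 cells transiently transfected with cis-promoter multiplexed reporter units report endogenous transcription factor activity. After 24 h chemical exposure, reporter mRNA was quantified by RT-PCR, 6-FAM labelling, HpaI digestion and capillary electrophoresis, with bidirectional fitting against DMSO.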

Experiment [2] concerns the target Bile acid receptor (Homo sapiens) (UniProt Q96RI1). Briefly: ATG_IR1_CIS: Attagene CIS-FACTORIAL HepG2 Assay for human Nuclear Receptor Subfamily 1 Group H Member 4 (NR1H4), IR1 submotif (AID 2282946). The note with it: IR1 reporter transcription, actives raise or lower the signal. The procedure, abridged:
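Transient MRTU transfection, HepG2; 24 h dosing; RNA → RT-PCR → 6-FAM primer extension → HpaI digest → capillary electrophoresis fluorescence. Gain/loss of signal fitted relative to DMSO.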

Experiment [3] can be described thus: ATG_GRE_CIS: Attagene CIS-FACTORIAL HepG2 Assay for human Glucocorticoid Response Elements (GRE) (AID 2282947). The note with it: HepG2 GRE cis-reporter, Attagene multiplex mRNA; actives raise or lower the signal. The procedure, abridged: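 HepG2 cells transiently transfected with multiple cis-promoter reporter units measure endogenous TF activity; 24 h compound exposure. Reporter mRNA quantified by RT-PCR, FAM labelling, HpaI digestion and capillary electrophoresis; bidirectional fit vs DMSO baseline.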

Experiment [4] can be described thus: ATG_ISRE_CIS: Attagene CIS-FACTORIAL HepG2 Assay for human Interferon Regulatory Factor 1 (IRF1) binding to an Interferon-Stimulated Response Element (ISRE) (AID 2282948). Conditions: HepG2 ISRE cis-reporter (Attagene), mRNA transcription readout; actives raise or lower the signal. In a few lines:
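Transiently transfected HepG2 cells carrying cis-element reporter units, dosed 24 hours. Reporter mRNA quantified by RT-PCR, fluorescent primer extension, HpaI digestion and capillary electrophoresis. Bidirectional fitting relative to DMSO.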

A short description of experiment [5]: ATG_M_06_CIS: Attagene CIS-FACTORIAL HepG2 Assay for M06 Transcription Factor (Internal Marker) (AID 2282950). The note with it: HepG2 Attagene CIS-FACTORIAL M06 internal marker reporter; actives raise or lower the signal. The procedure, abridged:
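HepG2 liver cells, 24 h exposure. Reporter transcripts from transfected cis-element constructs quantified by RT-PCR/capillary electrophoresis fluorescence. Bidirectional curve fit against DMSO.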

Experiment [6] addresses Hypoxia-inducible factor 1-alpha (Homo sapiens) (UniProt Q16665). Briefly: ATG_HIF1a_CIS: Attagene CIS-FACTORIAL HepG2 Assay for human Hypoxia Inducible Factor 1 (HIF1A) (AID 2282951). Conditions: HepG2 Attagene cis-factorial HIF1a reporter transcription; actives raise or lower the signal. In a few lines: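 HepG2 cells transiently transfected with multiple cis-regulated reporter transcription units measure endogenous transcription factor activity. After 24 h exposure, reporter mRNA is quantified by RT-PCR with 6-FAM labelling, HpaI digestion and capillary electrophoresis. Bidirectional fitting against DMSO.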

The target of experiment [7] is Hepatocyte nuclear factor 6 (Homo sapiens) (UniProt Q9UBC0). The experiment is described as follows: ATG_HNF6_CIS: Attagene CIS-FACTORIAL HepG2 Assay for human Hepatocyte Nuclear Factor 6 (HNF6) (AID 2282952). Conditions: HepG2 Attagene cis-factorial HNF6 reporter transcription; actives raise or lower the signal. In a few lines: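 HepG2 cells transiently transfected with cis-element-driven multiple reporter transcription units, dosed 24 h; reporter mRNA quantified by RT-PCR, FAM primer extension, HpaI digestion and capillary electrophoresis; bidirectional fit versus DMSO baseline.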
Hepatocyte nuclear factor 6 (Homo sapiens), sequence (Q9UBC0 whole entry, looked up): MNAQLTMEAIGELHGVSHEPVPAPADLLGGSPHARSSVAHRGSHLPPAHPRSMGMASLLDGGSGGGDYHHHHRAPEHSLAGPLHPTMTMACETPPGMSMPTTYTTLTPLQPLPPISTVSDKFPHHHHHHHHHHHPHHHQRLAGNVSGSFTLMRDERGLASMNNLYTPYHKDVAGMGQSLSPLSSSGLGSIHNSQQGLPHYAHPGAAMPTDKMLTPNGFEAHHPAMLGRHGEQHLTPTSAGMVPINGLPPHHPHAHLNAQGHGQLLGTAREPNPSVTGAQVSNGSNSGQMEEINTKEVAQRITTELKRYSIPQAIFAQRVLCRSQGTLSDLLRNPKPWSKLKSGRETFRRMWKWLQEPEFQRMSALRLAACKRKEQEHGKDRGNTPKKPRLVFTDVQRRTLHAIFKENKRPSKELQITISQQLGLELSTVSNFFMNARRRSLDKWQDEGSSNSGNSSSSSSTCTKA

Experiment [8] concerns the target Heat shock factor protein 1 (Homo sapiens) (UniProt Q00613). Briefly: ATG_HSE_CIS: Attagene CIS-FACTORIAL HepG2 Assay for human Heat Shock Transcription Factor 1 (HSE) (AID 2282953). Conditions: HepG2 HSE cis-reporter, Attagene RNA transcription; actives raise or lower the signal. In a few lines:
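Endogenous transcription factor activity captured via cis-promoter reporter units transfected into HepG2; treatment lasted 24 h. Fluorescence intensity of reporter fragments analysed with bidirectional curve fitting, DMSO baseline.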

Experiment [9] in a line: ATG_MRE_CIS: Attagene CIS-FACTORIAL HepG2 Assay for human Metal Responsive Element (MRE) (AID 2282954). Conditions: HepG2 MRE cis-reporter transcription, Attagene multiplex; actives raise or lower the signal. In a few lines:
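HepG2 cells transiently transfected with multiple cis-element reporter units measure endogenous MTF1-driven transcription. After 24 h compound exposure, reporter mRNA is quantified by RT-PCR with 6-FAM labelling, HpaI digestion and capillary electrophoresis; bidirectional fits versus DMSO.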

A short description of experiment [10]: ATG_M_32_CIS: Attagene CIS-FACTORIAL HepG2 Assay for M32 Transcription Factor (Internal Marker) (AID 2282949).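 Further: background control marker of the multiplexed CIS panel rather than a real target.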 The note with it: HepG2 Attagene cis-factorial M32 reporter, mRNA; actives raise or lower the signal. In a few lines:
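Internal background marker read-out: RT-PCR/capillary electrophoresis fluorescence of reporter transcripts from transiently transfected HepG2 cells after 24 h chemical exposure. Activity fitted bidirectionally relative to DMSO negative control.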

“And” between values parts separate entries of the source, which are not always exact repeats. Identical values can stand only once. A structure can be active in one record and inactive in another. The source made the active and inactive calls. How the source made its calls: active means hit-call score of the fitted dose curve at least 0.9, where 1 is the maximum; inactive means score below 0.9.

Hypoxia-inducible factor 1-alpha (Homo sapiens), sequence (Q16665 whole entry, looked up): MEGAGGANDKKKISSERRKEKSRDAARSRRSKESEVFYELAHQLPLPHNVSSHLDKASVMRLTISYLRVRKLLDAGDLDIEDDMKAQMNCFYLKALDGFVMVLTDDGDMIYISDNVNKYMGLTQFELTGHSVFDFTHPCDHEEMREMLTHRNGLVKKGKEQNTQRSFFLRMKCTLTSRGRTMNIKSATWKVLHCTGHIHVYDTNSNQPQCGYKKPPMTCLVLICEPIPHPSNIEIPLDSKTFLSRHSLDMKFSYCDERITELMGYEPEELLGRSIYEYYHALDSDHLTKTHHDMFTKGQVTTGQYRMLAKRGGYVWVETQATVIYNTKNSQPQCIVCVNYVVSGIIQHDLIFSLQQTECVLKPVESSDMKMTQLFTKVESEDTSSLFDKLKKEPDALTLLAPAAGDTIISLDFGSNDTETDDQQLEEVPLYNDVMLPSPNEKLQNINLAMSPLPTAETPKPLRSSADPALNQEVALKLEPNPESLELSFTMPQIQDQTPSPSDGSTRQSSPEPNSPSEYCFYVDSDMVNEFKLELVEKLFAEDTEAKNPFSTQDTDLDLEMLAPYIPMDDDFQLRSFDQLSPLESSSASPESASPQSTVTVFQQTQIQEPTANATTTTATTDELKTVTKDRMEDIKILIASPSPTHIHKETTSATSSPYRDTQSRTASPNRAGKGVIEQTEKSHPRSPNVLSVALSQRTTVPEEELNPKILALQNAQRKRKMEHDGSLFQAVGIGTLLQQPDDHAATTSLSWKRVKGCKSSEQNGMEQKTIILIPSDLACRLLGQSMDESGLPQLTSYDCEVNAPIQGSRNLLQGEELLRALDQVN
Heat shock factor protein 1 (Homo sapiens), sequence (Q00613 whole entry, looked up, the tested form may be a part): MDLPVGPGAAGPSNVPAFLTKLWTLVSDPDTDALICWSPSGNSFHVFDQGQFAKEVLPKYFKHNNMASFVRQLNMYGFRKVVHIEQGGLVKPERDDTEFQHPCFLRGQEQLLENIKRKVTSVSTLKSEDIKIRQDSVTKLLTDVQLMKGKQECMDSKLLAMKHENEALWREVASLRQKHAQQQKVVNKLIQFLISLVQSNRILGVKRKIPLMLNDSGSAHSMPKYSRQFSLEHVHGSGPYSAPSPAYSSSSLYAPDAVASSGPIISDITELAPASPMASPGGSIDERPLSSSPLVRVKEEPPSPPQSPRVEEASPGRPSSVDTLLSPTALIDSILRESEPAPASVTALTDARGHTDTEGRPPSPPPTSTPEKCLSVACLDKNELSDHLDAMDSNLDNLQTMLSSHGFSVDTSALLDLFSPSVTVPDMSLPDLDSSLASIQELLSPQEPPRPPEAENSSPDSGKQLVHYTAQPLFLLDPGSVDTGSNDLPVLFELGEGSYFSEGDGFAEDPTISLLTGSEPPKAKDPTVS
Bile acid receptor (Homo sapiens), sequence (Q96RI1 whole entry, looked up): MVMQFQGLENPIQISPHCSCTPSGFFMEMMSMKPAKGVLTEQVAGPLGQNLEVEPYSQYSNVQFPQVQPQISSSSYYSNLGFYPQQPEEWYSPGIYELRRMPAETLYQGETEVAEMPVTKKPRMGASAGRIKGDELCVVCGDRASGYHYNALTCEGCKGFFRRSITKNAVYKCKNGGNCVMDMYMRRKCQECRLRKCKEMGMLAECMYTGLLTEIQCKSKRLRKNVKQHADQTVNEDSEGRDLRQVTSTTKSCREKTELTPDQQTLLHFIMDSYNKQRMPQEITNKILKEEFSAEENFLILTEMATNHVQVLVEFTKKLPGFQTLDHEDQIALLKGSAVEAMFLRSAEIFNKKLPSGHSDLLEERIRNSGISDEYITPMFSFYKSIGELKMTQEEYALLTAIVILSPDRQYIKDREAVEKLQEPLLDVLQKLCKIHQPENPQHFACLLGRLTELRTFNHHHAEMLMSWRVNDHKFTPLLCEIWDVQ

Consider `COc1nn(CSP(=S)(OC)OC)c(=O)s1`, for which the compound was called inactive in [1], in experiment [2], in experiment [3], in [4], in experiment [5] and in [6]. Besides, the result in experiment [7], in [8] and in experiment [9] was inactive.
Regarding `O=[N+]([O-])/N=C1\NCCN1Cc1ccc(Cl)nc1`, the result in experiment [1], in [2], in [3], in experiment [4], in experiment [5] and in [6] was inactive. Also, the compound was called inactive in experiment [7], in experiment [8] and in experiment [9].
In the case of `O=C(O)C(F)(F)C(F)(F)C(F)(F)C(F)(F)C(F)(F)C(F)(F)C(F)(F)F`, the outcome in [1], in experiment [4], in [5], in experiment [6], in experiment [7] and in experiment [9] was inactive.
Consider `COP(=S)(OC)Oc1ccc([N+](=O)[O-])cc1`, for which the compound was called inactive in [1], in experiment [2], in experiment [4], in experiment [5], in experiment [6] and in experiment [7]. Further, the outcome in experiment [8] and in experiment [9] was inactive.
With `O=[N+]([O-])c1c(Cl)c(Cl)c(Cl)c(Cl)c1Cl`, the compound was called inactive in experiment [1], in experiment [3], in experiment [4], in experiment [5] and in experiment [7]. In addition, the figures for the AC50 in [6], in experiment [8] and in experiment [9] were 37.6 µM (active), 80.8 µM (active) and 50 µM (active), respectively.
On to `CC(C)OC(=O)Nc1cccc(Cl)c1`, for which the result in experiment [1], in experiment [2], in [4], in [5], in experiment [6] and in experiment [7] was inactive. Moreover, the outcome in [8] was inactive. In [9], the half-maximal activity concentration (AC50) (as a rule, the concentration at which the activity in the assay is half-maximal) was 50 µM (active).
In the case of `O=S(=O)(O)C(F)(F)C(F)(F)C(F)(F)C(F)(F)C(F)(F)C(F)(F)C(F)(F)C(F)(F)F`, the result in experiment [1], in experiment [4], in experiment [5], in experiment [6], in experiment [7] and in experiment [8] was inactive. The outcome in experiment [9] was inactive. For the same compound, the AC50 was 84 µM (active) in experiment [6]; 24.7 µM (active) and 208 µM (active) and 272 µM (active) in experiment [7]; 182 µM (active) and 54.8 µM (active) in experiment [8].
On to `COP(=S)(OC)Oc1ccc(SC)c(C)c1`, for which the outcome in experiment [1], in experiment [3], in experiment [4], in experiment [10], in experiment [5] and in experiment [6] was inactive. The outcome in experiment [7], in experiment [8] and in experiment [9] was inactive.
`CNC(=O)Oc1cccc(N=CN(C)C)c1`: the compound was called inactive in experiment [1], in experiment [2], in [4], in experiment [5], in [6] and in experiment [7]. Also, in experiment [8], the compound was classed as inactive. The AC50 in experiment [9] was 72.1 µM (active).
Consider `CCOC1Oc2ccc(OS(C)(=O)=O)cc2C1(C)C` (centres undefined), for which the compound was classed as inactive in [1], in experiment [4], in [5], in experiment [6] and in [7]. In addition, the concentration at half-maximal activity (AC50) in experiment [9] is 50 µM (active).
For `C#CCN1C(=O)COc2cc(F)c(N3C(=O)C4=C(CCCC4)C3=O)cc21`, the outcome in experiment [1], in experiment [3], in experiment [4], in experiment [10], in experiment [5] and in experiment [6] was inactive. In addition, the call in experiment [7], in experiment [8] and in experiment [9] was inactive.
Consider `CCC(C)Nc1c([N+](=O)[O-])cc(C(C)(C)C)cc1[N+](=O)[O-]` (centres undefined), for which the call in experiment [1], in experiment [3], in [4], in experiment [5], in experiment [6] and in experiment [7] was inactive. Besides, the AC50 in experiment [9] is 31.6 µM (active).
Take `CC1(C)C(C=C(Cl)Cl)C1C(=O)OC(C#N)c1ccc(F)c(Oc2ccccc2)c1` (centres undefined): the outcome in experiment [1], in [3], in [4], in [5], in experiment [6] and in experiment [7] was inactive. For the same compound, the outcome in experiment [8] and in experiment [9] was inactive.
Take `CNC(=O)Oc1ccccc1OC(C)C`: the result in experiment [1], in experiment [3], in experiment [4], in [10], in experiment [5] and in [6] was inactive. In addition, the call in experiment [7], in experiment [8] and in experiment [9] was inactive.
